The list is not random: actives were taken first. Their share in the collection is about 19%.
RORgamma inh = inhibitors of mouse ROR gamma transcriptional activity; AID 2551; Potency, µM (series often up to 53.6 µM), without a hit: top-dose activity change, negative = inhibition, hits mostly inhibitors; P51450; Drosophila S2 Gal4-RORgamma UAS-luciferase reporter, 20 h; 5.4% of 310,000 active; further: nearly all actives have a fitted effect of over 60% in size
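Stable Schneider cell line, Gal4 DNA-binding domain fused to ROR gamma, UAS-luciferase. Cmpd 1 hr RT → CuSO4 700 uM final → 20 hr RT → luciferase reagent 10 min → luminescence.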
VP16 counter = counter-screen for ROR gamma inhibitors: Gal4-VP16 reporter; Drosophila S2 Gal4-VP16 UAS-luciferase, luminescence, 20 h; 3.5% of 310,000 active; Potency, µM (highest dose often 53.6 µM), without a hit: top-dose activity, negative = inhibition, hits mostly inhibitors;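 further: Gal4-VP16 expression switched on by copper sulfate through the metallothionein promoter; nearly all actives have a fitted effect of over 50% in size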
TDP1 block = blocks human tyrosyl-DNA phosphodiesterase 1; Q9NUW8; recombinant TDP1, AlphaScreen DNA substrate cleavage; Potency, µM (highest dose often 130 µM), for the others: top-dose activity change, negative = inhibition, hits mostly inhibitors; 0.28% of 350,000 active; further: nearly all actives have a fitted effect of over 40% in size
Target sequence (Q9NUW8 whole entry, looked up): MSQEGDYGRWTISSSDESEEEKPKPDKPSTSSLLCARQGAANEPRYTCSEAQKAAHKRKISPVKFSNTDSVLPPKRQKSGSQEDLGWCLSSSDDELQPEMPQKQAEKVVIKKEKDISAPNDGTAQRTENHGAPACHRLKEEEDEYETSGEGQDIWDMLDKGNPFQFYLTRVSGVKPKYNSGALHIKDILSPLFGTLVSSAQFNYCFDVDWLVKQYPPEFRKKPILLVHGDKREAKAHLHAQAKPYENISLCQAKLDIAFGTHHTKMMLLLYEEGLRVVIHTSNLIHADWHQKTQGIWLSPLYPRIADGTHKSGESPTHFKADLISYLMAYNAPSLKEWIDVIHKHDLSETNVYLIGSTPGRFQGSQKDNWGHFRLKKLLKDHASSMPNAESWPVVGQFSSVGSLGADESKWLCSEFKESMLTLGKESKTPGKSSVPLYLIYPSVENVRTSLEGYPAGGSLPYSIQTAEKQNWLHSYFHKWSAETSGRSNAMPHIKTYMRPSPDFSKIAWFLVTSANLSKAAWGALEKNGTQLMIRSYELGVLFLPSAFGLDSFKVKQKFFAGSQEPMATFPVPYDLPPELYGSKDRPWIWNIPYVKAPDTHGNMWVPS
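Here, a 5' biotin and 3' phosphotyrosine-FITC DNA oligonucleotide reports Tdp1 activity: intact substrate bridges AlphaScreen beads, while cleavage leaves a 3' phosphate and drops signal. All incubations at room temperature.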
DT40 TDP1 no CPT = qHTS for Inhibitors of human tyrosyl-DNA phosphodiesterase 1 (TDP1): qHTS in cells in absence of CPT | DT40 Tdp1-/- hTDP1 cells, no CPT, ATP luminescence, 48 h | Potency, µM (doses to about 46.2 µM), for inactives: at the top dose activity change, negative = growth inhibition, hits mostly inhibitors | 15% of 420,000 active; further: nearly all actives have a fitted effect of over 55% in size
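Cells were dispensed at 400 per well, compounds added by pin tool, plates incubated ≥48 hr at 37 °C, then CellTiter-Glo added for 30 min at room temperature before luminescence reading. Line: DT40 Tdp1-/- complemented with hTDP1; camptothecin omitted.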
DT40 TDP1 CPT = growth inhibition of DT40 Tdp1-/-;hTDP1 cells with camptothecin (screen for TDP1 inhibitors) | chicken DT40 Tdp1-/-;hTDP1 cells + 20 nM CPT, ATP luminescence, 48 h | Potency, µM (doses to about 46.2 µM), without a hit: at the top dose activity change, negative = growth inhibition, actives largely listed as inhibitors | 12% of 420,000 active; further: nearly all actives have a fitted effect of over 55% in size
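Cell growth measured by CellTiter-Glo luminescence after a minimum 48 h, 37 C compound exposure with 20 nM CPT in Tdp1-knockout DT40 cells stably expressing hTDP1, seeded 400/well; qHTS titration format.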
* = called active by the depositor; ! = a repeat was not active; [ ] = another dose, or the depositor's remark. The call rests on the fitted dose curve; in most records, active means well fitted curve in the direction sought with a large enough effect; inconclusive means small, poorly fitted or top-dose-only effect, or another doubt; inactive means no such curve, though single readings can be large; an effect the other way counts as inactive or inconclusive. On the % scale 0 is the no-effect control and ±100 the full control effect; potency means the concentration at half of the fitted maximal effect.

Screening CCC(=NCCCN1CCOCC1)c1c(O)n(Cc2ccccc2)c(=O)[nH]c1=O returned RORgamma inh 34.9%, VP16 counter 3.8%, TDP1 block 2.8%, DT40 TDP1 no CPT -18.6% and DT40 TDP1 CPT inconclusive.
`COC[C@H]1OC(=O)c2coc3c2[C@@]1(C)C1=C(C3=O)[C@H]2CCC(=O)[C@@]2(C)C[C@H]1OC(C)=O` gave RORgamma inh inconclusive, VP16 counter inconclusive, TDP1 block 13.2%[56.1 µM], DT40 TDP1 no CPT inconclusive and DT40 TDP1 CPT 9.44µM*.
`CC(=O)NN1C(=O)c2ccccc2NC1c1cccnc1` (centres undefined) gave RORgamma inh 5.7%, VP16 counter 3.0%, TDP1 block 3.7%, DT40 TDP1 no CPT 11.2% and DT40 TDP1 CPT -5.8%.
Screening CN1C(=O)C(O)N=C(c2ccccc2)c2cc(Cl)ccc21 (centres undefined) returned RORgamma inh -34.6%, VP16 counter -1.4%, TDP1 block 6.4%, DT40 TDP1 no CPT 0.7% and DT40 TDP1 CPT 7.1%.
`COc1ccc(-n2c(=S)[nH]c3ccc(C)cc3c2=O)cc1` gave DT40 TDP1 no CPT -4.2% and DT40 TDP1 CPT -5.4%.
For Cc1ccc(C(C)C)c(OCCn2c(=O)oc3ccccc32)c1 the results were RORgamma inh 10µM*, VP16 counter inconclusive, TDP1 block -11.3%, DT40 TDP1 no CPT inconclusive and DT40 TDP1 CPT 29.1µM*.
Screening COP(=O)(OC)c1nc(-c2cccc3ccccc23)oc1N1CCOCC1 returned RORgamma inh -15.8%, VP16 counter -10.5%, TDP1 block 3.5%, DT40 TDP1 no CPT 18.4µM* and DT40 TDP1 CPT -15.2%.
O=C(O)CCCC[C@H]1SC[C@H]2NC(=O)N[C@@H]21 was read as RORgamma inh 3.0%[16.9 µM], VP16 counter 8.1%[17 µM] and TDP1 block 29.2%[21 µM].
Screening CCCn1cc(S(=O)(=O)c2ccc(OC)cc2)c(=O)c2cc(F)c(N3CCCCCC3)cc21 returned TDP1 block -1.2%, DT40 TDP1 no CPT 23.1µM* and DT40 TDP1 CPT inconclusive.
For CCOC(=O)C1C2NC(=O)N(Cc3ccccc3)C1(C)Oc1c(OC)cccc12 (centres undefined) the results were RORgamma inh inconclusive, VP16 counter 0.4%, TDP1 block 4.8%, DT40 TDP1 no CPT -15.1% and DT40 TDP1 CPT -18.3%.
`COc1cc(CN2CCc3nc(N4CCN(c5ncccn5)CC4)ncc3C2)cc(OC)c1OC` gave TDP1 block -1.2%, DT40 TDP1 no CPT 8.2µM* and DT40 TDP1 CPT 8.2µM*.
Screening O=P(C(c1ccc2c(c1)OCO2)N1CCOCC1)(N1CCOCC1)N1CCOCC1 (centres undefined) returned RORgamma inh -3.3%, VP16 counter 3.4%, TDP1 block 1.0%, DT40 TDP1 no CPT -1.2% and DT40 TDP1 CPT -4.3%.
O=C(CSC1c2ccccc2-c2ccccc21)N/N=C/c1ccccc1O was read as RORgamma inh 12.6µM*, VP16 counter 17.8µM*, TDP1 block 8.8%, DT40 TDP1 no CPT 6.51µM* and DT40 TDP1 CPT 7.31µM*.
CCC1(O)C(=O)OCc2c1cc1n(c2=O)Cc2cc3c(N)cccc3nc2-1 (centres undefined) was read as DT40 TDP1 no CPT 0.0517µM* and DT40 TDP1 CPT 0.206µM*.
For C[C@H](CCC(=O)O)[C@H]1CC[C@@H]2[C@H]3CC[C@H]4C[C@@H](O)CC[C@@]4(C)[C@H]3CC[C@]21C the results were RORgamma inh -0.5%[16.9 µM], VP16 counter 3.7%[17 µM] and TDP1 block 1.3%[56.1 µM].
`CCCCCC[C@H]1C(=O)O[C@H](C)[C@H](NC(=O)c2cccc(NC=O)c2O)C(=O)O[C@@H](C)[C@@H]1OC(=O)CC(C)C` gave RORgamma inh inconclusive, VP16 counter 2.0%, TDP1 block 20.8%[56.1 µM], DT40 TDP1 no CPT 0.0188µM* and DT40 TDP1 CPT 0.0168µM*.
Screening CCOC(=O)[C@]12Cc3cc(Cl)ccc3[C@H]1N(Cc1ccccc1)C(=O)c1cc(OC)ccc12 returned DT40 TDP1 no CPT 5.8µM* and DT40 TDP1 CPT 4.61µM*.
`COc1ccc2c(c1)[C@@]13CCCCC1[C@@H](C2)N(C)CC3` (some centres undefined) gave RORgamma inh 0.6%, VP16 counter 1.0%, TDP1 block 11.9%[56.1 µM], DT40 TDP1 no CPT 16.4µM* and DT40 TDP1 CPT -124.6%.

Bioassay records (PubChem)
